From PubChem
LDHA inh = qHTS assay for inhibitors of human lactate dehydrogenase. AID 1347041, 2019. activity change, % (values are at about 110 or 230 µM). purified LDHA, NADH/diaphorase-resazurin fluorescence; hits give low values. 0.15% of 480,000 active. L-lactate dehydrogenase A chain (Homo sapiens), P00338; in the data active means activity change below about -30%; inconclusive means mostly about -25% to -30%
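LDH5 2 nM; NADH 0.06 mM, pyruvate 0.2 mM; 200 mM Tris pH 7.4, EDTA, Tween-20; 5 min RT. Detection: diaphorase 0.133 mg/mL + resazurin 37 µM, fluorescence ex540/em590 at 0 and 20 min; normalized to enzyme-free and DMSO wells.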
IL-1B inflam inh = qHTS for Inhibitors of Inflammasome Signaling: IL-1-beta AlphaLISA Primary Screen; THP-1 LPS/ATP IL-1B secretion, AlphaLISA, 16 h; hits give low values; activity change, % at 57.5 µM; 4.7% of 360,000 active; AID 743279, 2014; in the data active means activity change below about -50%; inconclusive means mostly about -30% to -49%
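Secreted IL-1B measured by AlphaLISA bead assay after 16 h compound exposure of THP-1 cells; compounds (final up to 57.5 uM) added 1 h before LPS (250 ng/mL) and ATP (1.25 mM) stimulation; lower signal means less secretion.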
DT40 TDP1 no CPT = qHTS for Inhibitors of human tyrosyl-DNA phosphodiesterase 1 (TDP1): qHTS in cells in absence of CPT; 15% of 420,000 active; DT40 Tdp1-/- hTDP1 cells, no CPT, ATP luminescence, 48 h; AID 686978, 2013; Potency, µM (titrated, usually from 46.2 µM), hits mostly inhibitors; further: nearly all actives have a fitted effect of over 55% in size
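Chicken DT40 Tdp1-/- cells complemented with human TDP1, screened without camptothecin (DMSO vehicle only), 400 cells/well. Compounds pin-transferred, cells incubated at 37 °C for at least 48 hr. Growth read as ATP-dependent luminescence (CellTiter-Glo, 30 min at RT).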
RORg inh = qHTS for inhibitors of ROR gamma transcriptional activity. Nuclear receptor ROR-gamma (Mus musculus), P51450. Drosophila S2 Gal4-RORgamma UAS-luciferase reporter, 20 h. Potency, µM (series often up to 53.6 µM), usual class: inhibitors. 5.4% of 310,000 active. AID 2551, 2010; further: nearly all actives have a fitted effect of over 60% in size
Target sequence (P51450 whole entry, looked up, the tested form may be a part): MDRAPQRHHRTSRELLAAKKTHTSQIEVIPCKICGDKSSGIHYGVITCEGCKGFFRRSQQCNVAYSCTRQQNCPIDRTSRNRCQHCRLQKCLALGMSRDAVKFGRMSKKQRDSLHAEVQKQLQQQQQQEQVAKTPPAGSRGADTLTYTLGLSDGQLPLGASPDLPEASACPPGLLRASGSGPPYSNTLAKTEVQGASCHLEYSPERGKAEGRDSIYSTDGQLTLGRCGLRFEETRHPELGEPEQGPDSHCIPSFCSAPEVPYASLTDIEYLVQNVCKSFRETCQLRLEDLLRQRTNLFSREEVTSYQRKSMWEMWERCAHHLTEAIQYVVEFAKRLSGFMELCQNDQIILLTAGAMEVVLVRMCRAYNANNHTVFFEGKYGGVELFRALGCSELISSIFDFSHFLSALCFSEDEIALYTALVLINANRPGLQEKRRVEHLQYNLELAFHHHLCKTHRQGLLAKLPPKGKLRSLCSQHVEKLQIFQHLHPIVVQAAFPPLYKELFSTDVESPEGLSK
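Luciferase reporter read in Schneider cells carrying Gal4-RORγ (mouse) and UAS-Photinus luciferase; cells given compound 1 h before 700 uM copper sulfate induction, then incubated 20 h at ambient temperature.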
DT40 TDP1 CPT = qHTS for Inhibitors of human tyrosyl-DNA phosphodiesterase 1 (TDP1): qHTS in cells in presence of CPT. chicken DT40 Tdp1-/-;hTDP1 cells + 20 nM CPT, ATP luminescence, 48 h. Potency, µM (series often up to 46.2 µM), hits mostly inhibitors. 12% of 420,000 active; further: nearly all actives have a fitted effect of over 55% in size
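Cell growth measured by CellTiter-Glo luminescence after a minimum 48 h, 37 C compound exposure with 20 nM CPT in Tdp1-knockout DT40 cells stably expressing hTDP1, seeded 400/well; qHTS titration format.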
VP16 counter = VP16 counterscreen qHTS for inhibitors of ROR gamma transcriptional activity. Drosophila S2 Gal4-VP16 UAS-luciferase, luminescence, 20 h. Potency, µM (highest dose often 53.6 µM), actives largely listed as inhibitors. 3.5% of 310,000 active. AID 2546, 2010;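 further: Gal4-VP16 expression switched on by copper sulfate through the metallothionein promoter; nearly all actives have a fitted effect of over 50% in size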
Each line names hits and unclear results; the compound was inactive in the other large screens. Sampled rows, rich in hits. Any-hit rate of the full collection: about 18%. Unless noted, the call rests on the fitted dose curve; in most records, active means well fitted curve in the direction sought with a large enough effect; inconclusive means small, poorly fitted or top-dose-only effect, or another doubt; inactive means no such curve, though single readings can be large; an effect the other way counts as inactive or inconclusive.

CCc1nc2ccc(C(=O)Nc3cccc(OC)c3)cn2c1N(C)Cc1ccc(OC)cc1	IL-1B inflam inh inconclusive, DT40 TDP1 no CPT inconclusive, DT40 TDP1 CPT inconclusive (no result: RORg inh, VP16 counter)
Cc1cc(SCC(=O)c2ccc(F)cc2)nc2ccccc12	none (no result: IL-1B inflam inh, DT40 TDP1 no CPT, RORg inh, DT40 TDP1 CPT, VP16 counter)
CCOP(=O)(OCC)c1nc(-c2cccc([N+](=O)[O-])c2)oc1NCc1ccc(OC)cc1	none (no result: IL-1B inflam inh, DT40 TDP1 no CPT, RORg inh, DT40 TDP1 CPT, VP16 counter)
CCC(=O)c1cc2c(C)cc(=O)oc2c(C)c1OC	none
c1ccc(CSc2nnc(-c3ccco3)n2Cc2ccco2)cc1	DT40 TDP1 no CPT 23µM, RORg inh inconclusive, DT40 TDP1 CPT inconclusive, VP16 counter inconclusive
CCCc1cc(=O)[nH]c(SCC(=O)N2CCN(S(=O)(=O)c3ccccc3)C2)n1	none (no result: IL-1B inflam inh, DT40 TDP1 no CPT, RORg inh, DT40 TDP1 CPT, VP16 counter)
CC1=NN(C(=O)c2cc(C)nn2C)C(O)(C(F)(F)F)C1 (stereo not drawn)	DT40 TDP1 no CPT 0.92µM, RORg inh 11.2µM, DT40 TDP1 CPT 0.651µM, VP16 counter inconclusive
O=C(Nc1ccncc1)c1ccc(-c2ccccc2)cc1	DT40 TDP1 no CPT 2.9µM, RORg inh 7.9µM, DT40 TDP1 CPT 3.3µM, VP16 counter inconclusive
O=C(Cc1cccs1)Nc1ccc(Cl)cc1	DT40 TDP1 no CPT inconclusive
Cc1cccc(NC(=O)C(C)Sc2ccccc2C(=O)NCC(=O)C(C)(C)C)c1 (stereo not drawn)	none (no result: IL-1B inflam inh, DT40 TDP1 no CPT, RORg inh, DT40 TDP1 CPT, VP16 counter)
COc1cccc(-c2nnc(SCC(=O)Nc3cc(C)on3)n2C)c1	none
CCN(CC1COc2ccccc2O1)C(=O)CN1C(=O)NC(C)(c2ccc(C)cc2)C1=O (stereo not drawn)	DT40 TDP1 no CPT 23.1µM, DT40 TDP1 CPT inconclusive (no result: RORg inh, VP16 counter)
Cc1ccc2cc3cc(C(=O)NCCCN4CCCC4)oc3nc2c1	IL-1B inflam inh -51
COc1ccc(C(=O)N(CCc2ccccc2)Cc2ccccc2)cc1S(=O)(=O)N1CCOCC1	DT40 TDP1 no CPT 16µM, DT40 TDP1 CPT 23µM (no result: RORg inh, VP16 counter)
CC(c1ccccc1)N1CCn2c(nc3cc(NC(=O)NC4CCCCC4)ccc32)C1 (stereo not drawn)	DT40 TDP1 no CPT 22µM, DT40 TDP1 CPT 22µM
Cc1cc(C)c(S(=O)(=O)Nc2cccc3cccnc23)c(C)c1	RORg inh 0.089µM, VP16 counter 0.32µM (no result: IL-1B inflam inh, DT40 TDP1 no CPT, DT40 TDP1 CPT)
COc1ccc(NC(=O)c2ccc(Br)o2)cc1	DT40 TDP1 no CPT inconclusive, DT40 TDP1 CPT inconclusive
COc1cccc(-c2cc(C(=O)N/N=C/c3cccc(OC)c3OC)c3ccccc3n2)c1	DT40 TDP1 no CPT 4.61µM, DT40 TDP1 CPT 20.6µM (no result: RORg inh, VP16 counter)
COc1ccc2cc3cc(C(=O)N4CCN(c5ccccc5)CC4)oc3nc2c1	none
O=C(OCC(=O)C12CC3CC(CC(C3)C1)C2)c1ccccc1Sc1ccc(C(F)(F)F)cc1[N+](=O)[O-]	none (no result: IL-1B inflam inh, DT40 TDP1 no CPT, RORg inh, DT40 TDP1 CPT, VP16 counter)
Cc1ccc(C(=O)c2cn(Cc3ccc(F)cc3)c3nc(C)ccc3c2=O)cc1	DT40 TDP1 no CPT 23µM, DT40 TDP1 CPT 16µM (no result: IL-1B inflam inh, RORg inh, VP16 counter)
O=S(=O)(c1ccc(F)cc1)N(Cc1cccnc1)C1CC1	none (no result: IL-1B inflam inh, DT40 TDP1 no CPT, RORg inh, DT40 TDP1 CPT, VP16 counter)
CCOC(=O)C1=CCN(S(=O)(=O)c2cccc(Cl)c2)C1c1ccc(C)cc1 (stereo not drawn)	DT40 TDP1 no CPT inconclusive (no result: RORg inh, VP16 counter)
COc1ccccc1CNC(=O)c1ccc(N2CCCC2)c(NC(=O)Nc2cc(F)ccc2F)c1	none (no result: IL-1B inflam inh, DT40 TDP1 no CPT, RORg inh, DT40 TDP1 CPT, VP16 counter)
O=C1[C@H]2[C@@H](c3ccc(C(F)(F)F)cc3)N[C@]3(CCCN(Cc4ccc(F)cc4)C3=O)[C@H]2C(=O)N1Cc1ccccc1	IL-1B inflam inh -56, DT40 TDP1 no CPT inconclusive, DT40 TDP1 CPT inconclusive (no result: RORg inh, VP16 counter)
Cc1cc(C)c2c(CN3CCN(c4ccc(F)cc4)CC3)cc(=O)oc2c1	none (no result: IL-1B inflam inh, DT40 TDP1 no CPT, RORg inh, DT40 TDP1 CPT, VP16 counter)
COc1ccc(Cc2c(-c3ccc(C)cc3)nc3c(C)cc(Br)cn23)c(C)c1	DT40 TDP1 no CPT inconclusive, DT40 TDP1 CPT inconclusive (no result: RORg inh, VP16 counter)
CCc1ccccc1NC(=O)CN(c1ccccc1OC)S(=O)(=O)c1ccc(C)cc1	DT40 TDP1 no CPT 18µM, DT40 TDP1 CPT inconclusive (no result: IL-1B inflam inh, RORg inh, VP16 counter)
O=C(O)CCNS(=O)(=O)c1ccc(C(=O)/C=C/c2ccccc2Cl)cc1	none (no result: IL-1B inflam inh, DT40 TDP1 no CPT, RORg inh, DT40 TDP1 CPT, VP16 counter)
CCSc1ccc(N)cc1	none (no result: IL-1B inflam inh, DT40 TDP1 no CPT, RORg inh, DT40 TDP1 CPT, VP16 counter)
